Laboratory results as given in PubChem BioAssay (NCATS).
Values joined by “and” are separate entries in the source; they are usually repeats but may differ in a detail not shown here. Identical values can stand only once. Results filed as inconclusive are left out. Active and inactive are the calls of the source. Unless noted, calls come from the whole dose curve; as a rule, active = well fitted curve in the direction sought with a large enough effect; inconclusive = small, poorly fitted or top-dose-only effect, or another doubt; inactive = no such curve, though single readings can be large; an effect the other way counts as inactive or inconclusive.

How the values were obtained:
[1] = Cell Viability - BJ (AID 421; calls by dose curve;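 note: potency is the fitted concentration of half-maximal effect; cells exposed to compound for 40 hours at 37 °C before readout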); details: BJ fibroblast viability, qHTS
Procedure, shortened: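 Cytotoxicity as drop in intracellular ATP (CellTiter-Glo, 20 min RT) after 40 hr compound exposure of BJ fibroblasts at 37 °C. Titrations scaled between DMSO and 100 uM tamoxifen, Hill-fitted for AC50.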

[2] = Cell Viability - Jurkat (AID 426;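 active = dose-dependent loss of cell ATP signal giving a full or clear fitted curve, ranked by lower potency value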;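 note: potency is the fitted concentration of half-maximal effect; cells exposed to compound for 40 hours at 37 °C before ATP read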); details: qHTS
Procedure, shortened: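 Jurkat (Clone E6-1) cells, 5000/well in complete medium, exposed to compounds for 40 hr at 37C; intracellular ATP measured by CellTiter-Glo luminescence after 20 min at room temperature. AC50 from Hill fits.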

[3] = Cell Viability - Hek293 (AID 427;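 active = compounds whose dose-response curve shows a full or clear partial loss of cell viability, called from curve shape rather than a numeric limit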;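 note: potency is the fitted concentration of half-maximal effect; cells exposed to compound for 40 hours at 37 °C before reading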); details: qHTS
Procedure, shortened: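 Luminescent ATP content (CellTiter-Glo, 20 min at room temperature) was measured after a 40 hr, 37 °C compound exposure of HEK293 cells. AC50 values came from Hill-equation fits of qHTS concentration-response data normalized to DMSO and 100 uM tamoxifen.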

[4] = Cell Viability - HepG2 (AID 433; calls by dose curve;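 note: potency is the fitted concentration of half-maximal effect; potency for ATP loss meaning cytotoxicity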); details: qHTS
Procedure, shortened: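 ATP luminescence (CellTiter-Glo) after 40 h compound exposure, 37 °C, HepG2, 1500 cells/well, complete medium. Normalized: DMSO = basal, 100 uM tamoxifen = 100% inhibition. AC50 via standard Hill equation.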

[5] = Cell Viability - SK-N-SH (AID 435; calls by dose curve; note: potency is the fitted concentration of half-maximal effect); details: SK-N-SH neuroblastoma cell viability qHTS
Procedure, shortened: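 CellTiter-Glo ATP luminescence, 20 min RT read; cells pre-plated 5 hr, compound 40 hr at 37 °C, 1500 cells/well, complete medium. Normalized DMSO = 0, 100 uM tamoxifen = 100% inhibition; Hill-fit AC50.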

[6] = Cell Viability - Renal Proximal Tubule (AID 545); details: renal proximal tubule cells viability; series mostly up to 91.7 µM;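 note: 0% = DMSO only and -100% = 100 µM tamoxifen; nearly all actives have a fitted effect of over 40% in size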
Procedure, shortened: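 Rat kidney proximal tubule cells, freshly isolated; 1000 cells/well, 5 hr settle, compound 40 hr 37 °C. CellTiter-Glo 20 min RT, luminescence read. AC50 by standard Hill fit.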

[7] = Cellular Toxicity (caspase-3) HUV-EC-C (AID 656); details: HUV-EC-C cells, caspase-3 activation (apoptosis), vehicle = 0, 100 µM tamoxifen = 100%; series mostly up to 92.2 µM;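 note: 0% = DMSO basal and 100% = 100 µM tamoxifen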
Procedure, shortened: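 Luminescent caspase-3/7 activation (aminoluciferin substrate cleavage) in HUV-EC-C cells after 16 hr compound exposure, 37°C. Signal normalized to DMSO basal and 100 uM tamoxifen as 100%; AC50 from concentration-response fitted with the Hill equation.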

[8] = Cellular Toxicity (caspase-3) SHSY5Y (AID 657); details: SH-SY5Y caspase-3 activation, DMSO zero, 10 µM staurosporine = 100%; series mostly up to 91.7 µM
Procedure, shortened: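 Luminescent caspase-3/7 readout (aminoluciferin release) in SH-SY5Y cells after 16 h compound exposure in complete medium. Activity scaled between DMSO basal and 10 uM staurosporine as 100%; concentration-response fitted to Hill equation for AC50.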

[9] = Cellular Toxicity (caspase-3) MRC-5 (AID 659); details: MRC-5 cells, luminescence, normalized: DMSO 0%, 10 µM staurosporine 100%; series mostly up to 91.7 µM
Procedure, shortened: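 Luminescence from caspase-cleaved aminoluciferin substrate (Caspase-Glo 3/7, 1 hr RT) reports caspase 3/7 activity in MRC-5 lung fibroblasts after 16 hr compound exposure. Normalized to DMSO basal and 10 uM staurosporine as 100%; AC50 from Hill fits.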

[10] = MultiTox-Fluor Cytotoxicity Assay - LYMP1-002 - Live Cells (AID 955); details: LYMP1-002 lymphoblastoid live-cell protease fluorescence viability; series mostly up to 46.1 µM; note: % is set by controls: 0 for no effect and ±100 for the full control effect
Procedure, shortened: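 Human lymphoblastoid LYMP1-002 cells, 2500/well, treated 16 h at 37 C in complete medium. Live-cell protease activity via GF-AFC fluorescence (Ex/Em 405/510) after 60 min reagent incubation; AC50 from Hill fits.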

[11] = Cell Viability - LYMP1-003 - Assay at 24 hr (AID 963); details: LYMP1-003 lymphoblastoid cell viability; series mostly up to 92.2 µM;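 note: plate controls were DMSO only for no effect and tetraoctylammonium bromide positive control for full effect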
Procedure, shortened: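 Human lymphoblastoid LYMP1-003 cells, 2500/well, treated 24 h at 37 C in complete medium. Viability read as intracellular ATP by CellTiter-Glo luminescence after 30 min at room temperature; AC50 from Hill-equation fits of qHTS concentration-response.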

[12] = Cell Viability - LYMP2-009 (AID 968); details: LYMP2-009 lymphoblastoid cell viability; series mostly up to 92.2 µM;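 note: 0% = DMSO alone and the full-kill end = tetraoctylammonium bromide at 92 µM; nearly all actives have a fitted effect of over 55% in size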
[13] = Cell Viability - LYMP2-017 (AID 972); details: LYMP2-017 lymphoblastoid cell viability; series mostly up to 92.2 µM; note: % is set by controls: 0 for no effect and ±100 for the full control effect; nearly all actives have a fitted effect of over 55% in size
Procedure, shortened: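 LYMP2-017 human lymphoblastoid cells (2500/well) settled 5 hr at 37 C, then exposed to compound 24 hr at 37 C in complete medium. Viability taken as intracellular ATP by CellTiter-Glo luminescence after 30 min at RT; AC50 from Hill fits.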

[14] = Cell Viability - LYMP2-025 (AID 976); details: LYMP2-025 lymphoblastoid cell viability; series mostly up to 92.2 µM;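 note: plate controls were DMSO only for no effect and tetraoctylammonium bromide control for full effect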
Procedure, shortened: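 Human lymphoblastoid LYMP2-025 cells, 2500/well, exposed 24 h at 37 C in complete medium in 1536-well qHTS. Viability as cellular ATP by CellTiter-Glo luminescence; AC50 from Hill fits of concentration-response data.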

[15] = Cell Viability - LYMP2-016 (AID 984); details: LYMP2-016 lymphoblastoid cell viability, qHTS; series mostly up to 92.2 µM; note: % is set by controls: 0 for no effect and ±100 for the full control effect; nearly all actives have a fitted effect of over 55% in size
Procedure, shortened: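 qHTS, 1536-well: 2500 LYMP2-016 cells/well, 5 hr 37 C, compound added, 24 hr 37 C, CellTiter-Glo 30 min RT, luminescence. Tetraoctylammonium bromide positive control. AC50 via Hill fit.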

[16] = Cell Viability - LYMP2-024 (AID 988); details: LYMP2-024 lymphoblastoid cell viability; series mostly up to 92.2 µM;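 note: plate controls were DMSO only for no effect and 92 µM tetraoctylammonium bromide for full effect; nearly all actives have a fitted effect of over 60% in size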
Procedure, shortened: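 Human lymphoblastoid LYMP2-024 cells (2500/well) rested 5 hr, then treated with compound for 24 hr at 37 C in complete medium. Viability was measured as intracellular ATP by CellTiter-Glo luminescence. AC50 values came from Hill-equation fits.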

[17] = qHTS Assay for Identification of Small Molecule Inducers of Hypoxia Response (AID 2120; active = well fitted curve in the direction sought with a large enough effect in the signal ratio, with a control signal flat, not every such curve was filed as active; the % refers to the signal ratio; note: 0% is about no effect); details: hypoxia response reporter cells, beta-lactamase ratio readout; series mostly up to 104 µM
Procedure, shortened: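 HRE-bla ME-180 cells in Opti-MEM with 0.5% dialyzed FBS, pre-plated 4-5 h, then compound titration for 17 h at 37 degrees Celsius. CCF4 loaded 2.5 h at room temperature; 460/530 nm ratio gave %Activity and AC50 for induction.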

[18] = qHTS assay for small molecule agonists of retinoid X receptor alpha signaling (AID 588544); details: HEK293T RXRa-UAS-bla, beta-lactamase reporter, 18 h; 530 nm emission
[19] = target: Peroxisome proliferator-activated receptor alpha (Homo sapiens) (UniProt Q07869); assay: qHTS assay for small molecule agonists of the peroxisome proliferator-activated receptor alpha (PPARalpha) signaling pathway (AID 651778); details: PathHunter PPARalpha complementation, chemiluminescence, 6 h; stronger effect = higher value; note: % of control where 0% means no effect
Procedure, shortened: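 Cells plated at 2,000/well and held overnight at 37 C, 5% CO2, then compound added by pin tool for 6 hr; after PathHunter detection reagent and 60 min at room temperature, chemiluminescence from enzyme complementation was read.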

[20] = qHTS assay for small molecule agonists of the antioxidant response element (ARE) signaling pathway measured by Nrf2-dependant transcriptional activity - cell viability counter screen (AID 720653; active = well fitted curve in the direction sought with a large enough effect in the repeat runs; an effect the other way counts as inactive or inconclusive; note: % is set by controls: 0 for no effect and ±100 for the full control effect); details: ARE-bla HepG2 viability, CellTiter-Glo ATP luminescence, 16 h; stronger effect = lower value
Procedure, shortened: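 ARE-bla HepG2 cells (2,000/well) rested 5 hrs at 37C/5% CO2, then exposed to compounds in DMSO for 16 hrs. Viability was read in the same wells as intracellular ATP by luminescence, 30 min at room temperature after reagent addition.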

Sequence of Peroxisome proliferator-activated receptor alpha (Homo sapiens) (Q07869 whole entry, looked up): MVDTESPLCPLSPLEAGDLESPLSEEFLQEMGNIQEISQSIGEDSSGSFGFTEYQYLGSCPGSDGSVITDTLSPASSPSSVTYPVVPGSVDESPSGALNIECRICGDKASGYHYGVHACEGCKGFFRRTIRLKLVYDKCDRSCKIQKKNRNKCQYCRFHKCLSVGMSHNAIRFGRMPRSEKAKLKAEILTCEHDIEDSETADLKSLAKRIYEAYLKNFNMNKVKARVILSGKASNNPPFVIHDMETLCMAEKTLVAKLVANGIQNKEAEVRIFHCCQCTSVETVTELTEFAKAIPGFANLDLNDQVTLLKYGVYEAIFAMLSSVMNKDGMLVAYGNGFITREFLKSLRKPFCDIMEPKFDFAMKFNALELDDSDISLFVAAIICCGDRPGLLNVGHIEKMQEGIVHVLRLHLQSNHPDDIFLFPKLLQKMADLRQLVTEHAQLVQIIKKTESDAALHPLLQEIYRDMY

CCC/C=N/O
-21.6%: max response [18]
inactive: Potency [1] > 92 µM | Potency [2] > 92 µM | Potency [3] > 92 µM | Potency [4] > 92 µM | Potency [5] > 92 µM | outcome [6] | outcome [7] | outcome [8] | outcome [9] | outcome [10] | outcome [11] | Potency [12] | Potency [13] | Potency [14] | Potency [15] | Potency [16] | Potency [17] | max response [19] -3.79% | max response [20] -12.8%

c1ccoc1
inactive: Potency [1] > 92 µM | Potency [2] > 92 µM | Potency [3] > 92 µM | Potency [4] > 92 µM | Potency [5] > 92 µM | outcome [6] | outcome [7] | outcome [8] | outcome [9] | outcome [10] | outcome [11] | Potency [12] | Potency [13] | Potency [14] | Potency [15] | Potency [16] | Potency [17] | max response [19] 0.928% | max response [20] 9.49%
-15.5%: max response [18]

O=C(O)c1cc(Cl)ccc1Cl
inactive: Potency [1] > 92 µM | Potency [2] > 92 µM | Potency [3] > 92 µM | Potency [4] > 92 µM | Potency [5] > 92 µM | outcome [6] | outcome [7] | outcome [8] | outcome [9] | outcome [10] | outcome [11] | Potency [12] | Potency [13] | Potency [14] | Potency [15] | Potency [16] | Potency [17] | max response [19] 5.32% | max response [20] -0.443%
-6.74%: max response [18]

CC(=O)[O-].CC(=O)[O-].CC(=O)[O-].[Cr+3]
inactive: Potency [1] > 92 µM | Potency [2] > 92 µM | Potency [3] > 92 µM | Potency [4] > 92 µM | Potency [5] > 92 µM | outcome [6] | outcome [7] | outcome [8] | outcome [9] | outcome [10] | outcome [11] | Potency [12] | Potency [13] | Potency [14] | Potency [15] | Potency [16] | Potency [17] | max response [19] -3.23% | max response [20] 2.78%
-6.52%: max response [18]

Nc1ccc(-c2ccc(N)cc2)cc1
-10.1%: max response [18]
inactive: Potency [1] > 92 µM | Potency [2] > 92 µM | Potency [3] > 92 µM | Potency [4] > 92 µM | Potency [5] > 92 µM | outcome [6] | outcome [7] | outcome [8] | outcome [9] | outcome [10] | outcome [11] | Potency [12] | Potency [13] | Potency [14] | Potency [15] | Potency [16] | Potency [17] | max response [19] -0.279% | max response [20] -3.71%

CCC#N
inactive: Potency [1] > 92 µM | Potency [2] > 92 µM | Potency [3] > 92 µM | Potency [4] > 92 µM | Potency [5] > 92 µM | outcome [6] | outcome [7] | outcome [8] | outcome [9] | outcome [10] | outcome [11] | Potency [12] | Potency [13] | Potency [14] | Potency [15] | Potency [16] | Potency [17] | max response [19] -3.95% | max response [20] 13.6%
3.48%: max response [18]

O=S(=O)(O)F
inactive: Potency [1] > 92 µM | Potency [2] > 92 µM | Potency [3] > 92 µM | Potency [4] > 92 µM | Potency [5] > 92 µM | outcome [6] | outcome [7] | outcome [8] | outcome [9] | outcome [10] | outcome [11] | Potency [12] | Potency [13] | Potency [14] | Potency [15] | Potency [16] | Potency [17] | max response [19] -0.405% | max response [20] -6.55%
-13.3%: max response [18]

Nc1ccc(-c2ccccc2)cc1
9.85%: max response [18]
inactive: Potency [1] > 92 µM | Potency [2] > 92 µM | Potency [3] > 92 µM | Potency [4] > 92 µM | Potency [5] > 92 µM | outcome [6] | outcome [7] | outcome [8] | outcome [9] | outcome [10] | outcome [11] | Potency [12] | Potency [13] | Potency [14] | Potency [15] | Potency [16] | Potency [17] | max response [19] -0.418% | max response [20] 5.56%

CC(C)[C@]12CC(=O)[C@H](C)[C@H]1C2
inactive: Potency [1] > 92 µM | Potency [2] > 92 µM | Potency [3] > 92 µM | Potency [4] > 92 µM | Potency [5] > 92 µM | outcome [6] | outcome [7] | outcome [8] | outcome [9] | outcome [10] | outcome [11] | Potency [12] | Potency [13] | Potency [14] | Potency [15] | Potency [16] | Potency [17] | max response [19] 5.79% and -0.343% | max response [20] -4.23% and -2.13%
-6.67% and -9.54%: max response [18]

CCOP(=O)(OCC)OCC
inactive: Potency [1] > 92 µM | Potency [2] > 92 µM | Potency [3] > 92 µM | Potency [4] > 92 µM | Potency [5] > 92 µM | outcome [6] | outcome [7] | outcome [8] | outcome [9] | outcome [10] | outcome [11] | Potency [12] | Potency [13] | Potency [14] | Potency [15] | Potency [16] | Potency [17] | max response [19] 0.636% and -0.566% | max response [20] -1.09% and -8.89%
-8.04% and -7.35%: max response [18]
